Experimental data taken from PubChem BioAssay AID1159580 (chemical genetic matrix, 2015).
Several values for one entry are separate records, joined by “and”; a condition that tells them apart may be missing. Identical values can stand only once. The whole screen tested about 5,500 compounds, of which about 2,000 (36%) were called active. Roughly 18% stayed inconclusive and do not appear here. Rule as the data show it: active = normalized growth mostly below about 0.91 (no sharp cut-off); inconclusive = no clear call, values can overlap the other calls; inactive = mostly above about 0.92. This is one part of the list.

Assay: chemical genetic growth profiling, strain panel (AID 1159580);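 also: tested at 20 µM; growth read once vehicle control cultures reached saturation at 30 °C; 1 = growth at the plate median or of vehicle wells; lower values mean less growth of the strain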
Conditions: S. cerevisiae deletion strains, growth OD

Measured: normalized growth

Cc1cccc(Nc2ccccc2C(=O)O)c1C
0.907 (active) and 0.891 (inactive): locus YHR030C, strain SLT2, stronger effect = lower value
active: locus YAL013W, strain DEP1, stronger effect = lower value 0.89 | locus YAL030W, strain snc1, stronger effect = lower value 0.913 | locus YBR171W, strain sec66, stronger effect = lower value 0.843 | locus YBR229C, strain ROT2, stronger effect = lower value 0.912 | locus YBR279W, strain paf1, stronger effect = lower value 0.921 | locus YCL016C, strain dcc1, stronger effect = lower value 0.913 | locus YCL029C, strain bik1, stronger effect = lower value 0.907 | locus YCL061C, strain MRC1, stronger effect = lower value 0.894 | locus YCL069W, strain vba3, stronger effect = lower value 0.912 | locus YCR088W, strain abp1, stronger effect = lower value 0.895 | locus YDL040C, strain nat1, stronger effect = lower value 0.92 | locus YDL192W, strain arf1, stronger effect = lower value 0.834 | locus YDR001C, strain nth1, stronger effect = lower value 0.893 | locus YDR101C, strain arx1, stronger effect = lower value 0.885 | locus YDR137W, strain rgp1, stronger effect = lower value 0.739 | locus YDR150W, strain NUM1, stronger effect = lower value 0.894 | locus YDR162C, strain NBP2, stronger effect = lower value 0.806 | locus YDR297W, strain sur2, stronger effect = lower value 0.912 | locus YDR318W, strain mcm21, stronger effect = lower value 0.882 | locus YDR388W, stronger effect = lower value 0.869 | locus YDR392W, strain spt3, stronger effect = lower value 0.593 | locus YDR502C, strain sam2, stronger effect = lower value 0.864 | locus YEL037C, strain rad23, stronger effect = lower value 0.909 | locus YEL061C, strain CIN8 (second series), stronger effect = lower value 0.887 | locus YEL061C, strain CIN8, stronger effect = lower value 0.904 | locus YER016W, strain bim1, stronger effect = lower value 0.918 | locus YER110C, stronger effect = lower value 0.859 | locus YER111C, strain swi4, stronger effect = lower value 0.907 | locus YER155C, strain BEM2, stronger effect = lower value 0.868 | locus YER167W, strain BCK2, stronger effect = lower value 0.867 | locus YGL086W, strain mad1, stronger effect = lower value 0.884 | locus YGL167C, strain pmr1, stronger effect = lower value 0.851 | locus YGL253W, strain hxk2, stronger effect = lower value 0.897 | locus YGR135W, strain pre9, stronger effect = lower value 0.858 | locus YGR229C, strain SMI1, stronger effect = lower value 0.729 | locus YHR027C, strain rpn1, stronger effect = lower value 0.906 | locus YHR079C, strain IRE1 (second series), stronger effect = lower value 0.887 | locus YHR094C, strain hxt1, stronger effect = lower value 0.872 | locus YHR129C, strain ARP1, stronger effect = lower value 0.911 | locus YHR200W, strain rpn10, stronger effect = lower value 0.872 | locus YIR030C, strain dcg1, stronger effect = lower value 0.863 | locus YJL092W, strain hpr5, stronger effect = lower value 0.908 | locus YJL095W, strain BCK1 (second series), stronger effect = lower value 0.918 | locus YJL129C, strain trk1, stronger effect = lower value 0.697 | locus YJL134W, strain LCB3, stronger effect = lower value 0.894 | locus YJL154C, strain vps35, stronger effect = lower value 0.904 | locus YJL168C, strain set2, stronger effect = lower value 0.868 | locus YJL187C, strain SWE1, stronger effect = lower value 0.922 | locus YJR066W, strain TOR1, stronger effect = lower value 0.81
inactive: locus YAL021C, strain ccr4, stronger effect = lower value 0.934 | locus YAL026C, strain drs2, stronger effect = lower value 0.929 | locus YBL061C, strain skt5, stronger effect = lower value 0.924 | locus YBR009C, strain hhf1, stronger effect = lower value 0.951 | locus YBR021W, strain FUR4, stronger effect = lower value 0.853 | locus YBR023C, strain chs3, stronger effect = lower value 0.919 | locus YBR231C, strain swc5, stronger effect = lower value 0.915 | locus YCL011C, strain gbp2, stronger effect = lower value 0.922 | locus YDL005C, strain med2, stronger effect = lower value 0.946 | locus YDL035C, strain GPR1, stronger effect = lower value 0.921 | locus YDL074C, strain BRE1, stronger effect = lower value 0.898 | locus YDL101C, strain DUN1, stronger effect = lower value 0.994 | locus YDL134C, strain PPH21, stronger effect = lower value 0.904 | locus YDL185W, strain tfp1, stronger effect = lower value 0.984 | locus YDR069C, strain doa4, stronger effect = lower value 0.988 | locus YDR159W, strain sac3, stronger effect = lower value 0.898 | locus YDR195W, strain ref2 1.08 | locus YDR334W, strain swr1, stronger effect = lower value 0.908 | locus YDR335W, strain msn5, stronger effect = lower value 0.923 | locus YEL003W, strain gim4, stronger effect = lower value 0.937 | locus YER015W, strain faa2, stronger effect = lower value 0.936 | locus YER155C, strain BEM2 (second series), stronger effect = lower value 0.904 | locus YFR010W, strain ubp6, stronger effect = lower value 0.986 | locus YGL078C, strain dbp3, stronger effect = lower value 0.959 | locus YGL173C, strain kem1, stronger effect = lower value 0.911 | locus YGL227W, strain vid30, stronger effect = lower value 0.917 | locus YGL240W, strain doc1, stronger effect = lower value 0.967 | locus YGL248W, strain PDE1, stronger effect = lower value 0.936 | locus YGR078C, strain PAC10, stronger effect = lower value 0.897 | locus YGR252W, strain gcn5, stronger effect = lower value 0.854 | locus YHR013C, strain ard1, stronger effect = lower value 0.967 | locus YHR079C, strain IRE1, stronger effect = lower value 0.883 | locus YHR142W, strain chs7, stronger effect = lower value 0.887 | locus YIL066C, strain RNR3, stronger effect = lower value 0.915 | locus YIL073C, strain SPO22, stronger effect = lower value 0.905 | locus YIL125W, strain kgd1, stronger effect = lower value 0.985 | locus YJL095W, strain BCK1, stronger effect = lower value 0.8 and 0.923 | locus YJL115W, strain asf1, stronger effect = lower value 0.908 | locus YJL164C, strain tpk1, stronger effect = lower value 0.948 | locus YJL166W, strain qcr8, stronger effect = lower value 0.929 | locus YJL187C, strain SWE1 (second series), stronger effect = lower value 0.932 | locus YJR043C, strain POL32, stronger effect = lower value 0.942
